We go through 14 compounds from PubChem BioAssay (NCI).

Among the test systems are HCT-15 colon; SNB-75 CNS; SNB-19 CNS; U251 CNS; PC-3 prostate; SK-MEL-5 melanoma; UACC-62 melanoma; LOX IMVI melanoma; SK-MEL-28 melanoma; HT29 colon.
Holding throughout (assay): NCI-60 one-dose screen, 48 h (100 = growth as untreated, 0 = no growth, -100 = all killed)
Holding throughout (settings): 10 µM unless noted

The structures appear in SMILES notation. About 83,000 compounds went through this panel and 20% of them were active in at least one assay; those are over-represented in the sample as a whole.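 Results are percent growth after 48 hours of single-concentration exposure. 100 means growth as in untreated cells, lower positive values show inhibition; negative values down to -100 show cell death.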 Values without a mark were called inactive. Active and inactive are the calls of the source. Rule for the calls: active = growth percent below 10; inactive = the rest.

Regarding `COc1cc(/C=C/c2cc(/C=C/c3ccc(O)c(OC)c3)n(C(=O)c3ccc(Cl)cc3)n2)ccc1O`, the growth in the assay on HCT-15 colon was 14.1%; in the assay on SNB-75 CNS it was -2.93% (active); in the assay on SNB-19 CNS, 45.6%; with U251 CNS, 16.8%; in the assay with PC-3 prostate, 4.59% (active); in the assay on SK-MEL-5 melanoma, -32.4% (active). Moreover, the growth with UACC-62 melanoma is 22.5%; in the assay with LOX IMVI melanoma it was 13.9%; with SK-MEL-28 melanoma, 19.5%.

Regarding `COc1cc(/C=C/C(=O)C(C(=O)/C=C/c2ccc(OC(=O)CCNc3nnc(C)s3)c(OC)c2)C(=O)CCNc2nnc(C)s2)ccc1OC(=O)CCNc1nnc(C)s1`, the growth in the assay with HCT-15 colon was -43.2% (active); with SNB-75 CNS it was -13.6% (active); in the assay on SNB-19 CNS it was 32.7%; in the assay on U251 CNS, 11.1%; in the assay with PC-3 prostate, -16.4% (active); in the assay on SK-MEL-5 melanoma, -22.6% (active). The values for the growth in the assay on UACC-62 melanoma, in the assay with LOX IMVI melanoma and in the assay with SK-MEL-28 melanoma were -67.6% (active), -68.7% (active) and -15.6% (active), respectively.

As to `CC(=O)N1N=C(c2ccc(Cl)cc2)CC1c1c(C)nn(-c2ccccc2)c1N(C)Cc1ccccc1` (stereo not drawn), the growth in the assay on HCT-15 colon was 71%; in the assay with SNB-75 CNS, 80.3%; in the assay with SNB-19 CNS, 64.4%; with U251 CNS, 68.6%; in the assay on PC-3 prostate it was 39.3%; in the assay with SK-MEL-5 melanoma it was 70.3%. The values for the growth with UACC-62 melanoma, in the assay with LOX IMVI melanoma and in the assay on SK-MEL-28 melanoma were 51%, 84.1% and 88.1%, respectively.

Consider `Cc1cc(C)cc(S(=O)(=O)n2ccc(-c3ccc4c(c3)CCC(C)(C)O4)n2)c1`, for which the growth with HCT-15 colon was 82.3%; with SNB-75 CNS, 87.2%; in the assay on SNB-19 CNS, 94.6%; with U251 CNS, 85.6%; in the assay with PC-3 prostate, 82.4%; with SK-MEL-5 melanoma it was 82.9%. The growth was 73.9% in the assay with UACC-62 melanoma, 95% in the assay on LOX IMVI melanoma and 102% with SK-MEL-28 melanoma.

As for `CC(C)=CCCC(C)c1ccc(C)c2c1OCN(CC1CCNCC1)C2` (stereo not drawn), the growth was 39.8% in the assay on HCT-15 colon; 89.3% with SNB-75 CNS; 78.2% in the assay on SNB-19 CNS; -2.5% (active) with U251 CNS; 59.4% with PC-3 prostate; 42.2% with SK-MEL-5 melanoma. The growth in the assay with UACC-62 melanoma is 63.5%; in the assay with LOX IMVI melanoma, -70.5% (active); with SK-MEL-28 melanoma, 92.5%.

Regarding `COc1ccc(OC)c(CCn2cncc2-c2c[nH]c3cc(Br)ccc23)c1`, the growth is 25.1% in the assay with HCT-15 colon; 10.2% in the assay with HT29 colon; 50.1% with SNB-19 CNS; 34.5% in the assay with PC-3 prostate; -75.8% (active) in the assay with SK-MEL-5 melanoma; 36.8% in the assay on UACC-62 melanoma. Also, the growth was 37% with LOX IMVI melanoma and 57.5% in the assay on SK-MEL-28 melanoma.

`Cc1ccc2c(c1)C(=O)/C(=C\Nc1ccc(C(N)=O)cc1)C(O)O2` (stereo not drawn): the growth with HCT-15 colon is 85.9%; with SNB-75 CNS, 74.8%; in the assay with SNB-19 CNS it was 106%; in the assay with U251 CNS it was 85.6%; in the assay with PC-3 prostate it was 76.4%; in the assay with SK-MEL-5 melanoma, 104%. In addition, the growth with UACC-62 melanoma was 106%; with LOX IMVI melanoma, 85.3%; in the assay on SK-MEL-28 melanoma it was 99.8%.

For `CN1CCN(CCCCCN=c2cc3c(=O)n(CCCCCN4CCN(C)CC4)c(=O)c4c(NCCCCCN5CCN(C)CC5)cc5c(O)n(CCCCCN6CCN(C)CC6)c(=O)c2c5c4-3)CC1`, the growth in the assay with HCT-15 colon is 107%; in the assay with SNB-75 CNS, -8.4% (active); with SNB-19 CNS, 3.84% (active); with U251 CNS, 2.35% (active); with PC-3 prostate, 12.6%; in the assay with SK-MEL-5 melanoma it was 44.3%. Also, the results for the growth with UACC-62 melanoma, in the assay on LOX IMVI melanoma and in the assay with SK-MEL-28 melanoma were 21.9%, 1.9% (active) and -34.8% (active), respectively.

Take `COc1cc(NC(C)CCCN)c2nc(C)ccc2c1Oc1ccc(F)cc1` (stereo not drawn): the growth is 71.2% with HCT-15 colon; 64.6% in the assay with SNB-75 CNS; 78.8% in the assay with SNB-19 CNS; 73.2% in the assay on U251 CNS; 63.9% with PC-3 prostate; 86.2% with SK-MEL-5 melanoma. For the same compound, the growth in the assay with UACC-62 melanoma was 81.9%; in the assay on LOX IMVI melanoma, 51%; in the assay on SK-MEL-28 melanoma, 97.8%.

Consider `O=C(Nc1cccc(-n2cc(-c3ccncc3)c(-c3cc(O)cc(Cl)c3)n2)c1)Nc1ccc(Cl)c(Cl)c1`, for which the growth with HCT-15 colon is -25.3% (active); with SNB-75 CNS, 4.08% (active); in the assay with SNB-19 CNS, 30.8%; in the assay on U251 CNS, -56.5% (active); in the assay with PC-3 prostate it was -1.66% (active); in the assay on SK-MEL-5 melanoma, -53% (active). The growth with UACC-62 melanoma is -61.8% (active); with LOX IMVI melanoma, -84.7% (active); in the assay with SK-MEL-28 melanoma, -50.9% (active).

With `COc1ccccc1-n1c(-c2ccc(O)cc2C)cn2c3c(=O)[nH]c(=O)n(C)c3nc12`, the growth in the assay with HCT-15 colon is 98.4%; in the assay with SNB-75 CNS, 7.76% (active); in the assay with SNB-19 CNS, 117%; in the assay with U251 CNS, 97.6%; with PC-3 prostate, 77.1%; in the assay on SK-MEL-5 melanoma, 81.5%. Also, the results for the growth in the assay on UACC-62 melanoma, in the assay with LOX IMVI melanoma and in the assay on SK-MEL-28 melanoma were 76.6%, 72.6% and 104%, respectively.

For the compound `O=C(CC1Sc2ccccc2NC1=O)NNc1cccc(Cl)c1Cl` (stereo not drawn), the growth is 97.1% with HCT-15 colon; 93.4% in the assay on HT29 colon; 83.7% with U251 CNS; 70.9% with PC-3 prostate; 85.5% in the assay with SK-MEL-5 melanoma; 85.1% in the assay with UACC-62 melanoma. In addition, the growth in the assay on LOX IMVI melanoma was 88.8%; in the assay with SK-MEL-28 melanoma, 101%.

Turning to `O=C(COc1ccc(/C=C2\Cc3ccccc3C2=O)cc1)c1ccc(Cl)cc1`, the growth with HCT-15 colon is 96.1%; in the assay on HT29 colon, 109%; with U251 CNS, 93.7%; in the assay on PC-3 prostate, 92.1%; with SK-MEL-5 melanoma it was 98.4%; in the assay with UACC-62 melanoma, 95.2%. Moreover, the results for the growth with LOX IMVI melanoma and in the assay on SK-MEL-28 melanoma were 92.8% and 117%, respectively.

On to `O=C1Nc2ccc(Cl)cc2[C@@](C#CC2CC2)(C(F)(F)F)O1`, for which the growth was 82.9% in the assay with HCT-15 colon; 114% with SNB-75 CNS; 103% with SNB-19 CNS; 92% in the assay with U251 CNS; 92.9% in the assay with PC-3 prostate; 78% with SK-MEL-5 melanoma. The figures for the growth in the assay with UACC-62 melanoma, in the assay with LOX IMVI melanoma and with SK-MEL-28 melanoma were 70%, 85.5% and 109%, respectively.
